An excerpt weighted towards active compounds, which were near 3.6% of everything screened.
Autofluor counter – flagged as autofluorescent in microsphere protease counterscreen | compound autofluorescence counterscreen, microsphere flow cytometry; active compounds read high | fluorescence intensity (concentration not given with the values) | hit rate 3.1% among 360,000 | AID 624483; in the data active means fluorescence intensity above about 16000; inconclusive means no clear call, values can overlap the other calls
Anthrax LF inh2 – anthrax lethal factor protease inhibition; hit rate 0.12% among 360,000; inhibition, % at 10 µM; P15917; multiplex microsphere protease cleavage assay, LF
BoNT-F LC inh – BoNT F light chain protease inhibition | Multiplex microsphere protease cleavage assay, flow cytometry | hit rate 0.22% among 360,000 | inhibition, % at 10 µM; in the data active means inhibition above about 35%, passing the limit was not always enough; inconclusive means no clear call, values can overlap the other calls
MazF activator – increases E. coli MazEF RNase cleavage of RNA; P0AE70; FAM/BHQ RNA-DNA oligo cleavage fluorescence, 5 h; activation, % at 20 µM; hit rate 0.32% among 350,000; AID 504720; in the data active means activation above about 50%
Target sequence (P0AE70 whole entry, looked up): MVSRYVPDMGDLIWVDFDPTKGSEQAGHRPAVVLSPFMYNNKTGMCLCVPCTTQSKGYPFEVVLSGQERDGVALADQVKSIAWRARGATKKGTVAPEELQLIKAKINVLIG
BoNT A protease – blocks Botulinum neurotoxin A light chain protease. multiplex microsphere protease substrate cleavage, flow cytometry. inhibition, % at 10 µM. hit rate 0.17% among 360,000. AID 588499
A number is an active result. Unless noted, no stated cut-off is given here; in the data, active means inhibition above about 30%; inconclusive means no clear call, values can overlap the other calls; inactive means below that.

For CCOC(=O)C(=CNc1cc(C)nn1-c1ccccc1)C(=O)OCC the results were Autofluor counter 21382, Anthrax LF inh2 inactive, BoNT-F LC inh inactive, MazF activator inactive and BoNT A protease inconclusive.
For Cc1ccccc1-c1nc(CN2CCCC(C(=O)NCc3cccnc3)C2)c(C)o1 (stereo not given) the results were Autofluor counter 24766, Anthrax LF inh2 inactive, BoNT-F LC inh inactive, MazF activator inactive and BoNT A protease inconclusive.
COC(=O)C1=CN(CC2CCCO2)C=C(C(=O)OC)C1c1ccsc1 (stereo not given) was read as Autofluor counter 22638, Anthrax LF inh2 inactive, BoNT-F LC inh inactive, MazF activator inactive and BoNT A protease inactive.
CN(C)S(=O)(=O)N(CC(=O)N(Cc1ccccc1)Cc1ccccc1)c1ccccc1 was read as Autofluor counter 22498, Anthrax LF inh2 inactive, BoNT-F LC inh inactive, MazF activator inactive and BoNT A protease inactive.
Screening CN1CCN(C(=O)c2ccc(-n3cccc3)cc2)CC1 returned Autofluor counter 20993, Anthrax LF inh2 inactive, BoNT-F LC inh inactive, MazF activator inactive and BoNT A protease inconclusive.
For CC1=C(CC(=O)c2ccccc2)C(=O)c2ccccc2C1=O the results were Autofluor counter 18823, Anthrax LF inh2 inactive, BoNT-F LC inh inactive, MazF activator inactive and BoNT A protease inconclusive.
`CCN1C(=O)/C(=C/c2ccc(N3CCCC3)cc2)NC1=S` gave Autofluor counter inactive, Anthrax LF inh2 inactive, BoNT-F LC inh inactive, MazF activator inactive and BoNT A protease inactive.
CCOC(=O)C1=C(N)N(c2ccccc2Oc2ccccc2)C(=O)C1 was read as Autofluor counter inactive, Anthrax LF inh2 inactive, BoNT-F LC inh inactive, MazF activator inactive and BoNT A protease inactive.
`Cn1c(SCCOc2cccc(Cl)c2)nnc1-c1ccncc1` gave Autofluor counter inactive, Anthrax LF inh2 inactive, BoNT-F LC inh inactive, MazF activator inactive and BoNT A protease inactive.
For Cc1sc2ncnc(SCC(=O)NC3CC3)c2c1C the results were Autofluor counter 24257, Anthrax LF inh2 inactive, BoNT-F LC inh inactive, MazF activator inactive and BoNT A protease inactive.
CC1Cc2ccccc2N1C(=O)Cn1cc(C(F)(F)F)ccc1=O (stereo not given) was read as Autofluor counter inactive, Anthrax LF inh2 inactive, BoNT-F LC inh inactive, MazF activator inactive and BoNT A protease inactive.
For COc1cccc(NC(=O)CN(c2cccc(C(F)(F)F)c2)S(C)(=O)=O)c1 the results were Autofluor counter inactive, Anthrax LF inh2 inactive, BoNT-F LC inh inactive, MazF activator inactive and BoNT A protease inactive.
CN(CC(=O)Nc1c(Cl)cccc1Cl)C(=O)c1sccc1-c1ccccc1 was read as Autofluor counter inconclusive, Anthrax LF inh2 inactive, BoNT-F LC inh inactive, MazF activator inactive and BoNT A protease inactive.
`CC12CCC(C(=O)OC3CCCCC3)(OC1=O)C2(C)C` (stereo not given) gave Autofluor counter inactive, Anthrax LF inh2 inactive, BoNT-F LC inh inactive, MazF activator inactive and BoNT A protease inactive.
CSc1ccc(C(O)c2ncc(-c3ccccc3F)[nH]2)cc1 (stereo not given) was read as Autofluor counter inactive, Anthrax LF inh2 inactive, BoNT-F LC inh inactive and BoNT A protease inactive.
`CCN(CC)C(=O)CSc1nnc2sc3ccccc3n12` gave Autofluor counter 19933, Anthrax LF inh2 inactive, BoNT-F LC inh inactive, MazF activator inactive and BoNT A protease inactive.
For CCN(c1cccc(C)c1)S(=O)(=O)c1ccc2[nH]c(=O)c(=O)[nH]c2c1 the results were Autofluor counter 21312, Anthrax LF inh2 inactive, BoNT-F LC inh inactive, MazF activator inactive and BoNT A protease inactive.
Screening Cc1ccc(N(C)C(=O)N2CCN(S(=O)(=O)c3ccc(C)c(C)c3)CC2)cc1 returned Autofluor counter 24506, Anthrax LF inh2 inactive, BoNT-F LC inh inactive, MazF activator inactive and BoNT A protease inactive.
Screening COC(=O)Cn1cc(C=C2C(=O)NC(=O)NC2=O)c2ccccc21 returned Autofluor counter inactive, Anthrax LF inh2 inactive, BoNT-F LC inh 42.0, MazF activator inactive and BoNT A protease inactive.
Screening O=C(c1ccc(C(F)(F)F)cc1)N(CCCn1ccnc1)C(c1ccccn1)c1nc2ccccc2[nH]1 (stereo not given) returned Autofluor counter inactive, Anthrax LF inh2 inactive, BoNT-F LC inh inactive and BoNT A protease inactive.
Screening O=[N+]([O-])c1ccccc1OCCCN1CCOCC1 returned Autofluor counter 23944, Anthrax LF inh2 inactive, BoNT-F LC inh inactive, MazF activator inactive and BoNT A protease inactive.
`COc1ccc(OC)c(N=Cc2c(O)c3ccccc3oc2=O)c1` gave Autofluor counter inactive, Anthrax LF inh2 inactive, BoNT-F LC inh inconclusive, MazF activator 78 and BoNT A protease inactive.
COc1ccc(CCNC(=O)c2cccc(-n3cnnn3)c2)cc1 was read as Autofluor counter inactive, Anthrax LF inh2 inactive, BoNT-F LC inh inactive, MazF activator inactive and BoNT A protease inactive.
Screening COc1cccc(CNC(=S)Nc2ccc3c(c2)c(=O)n(C)n3Cc2ccc(F)cc2)c1 returned Autofluor counter inactive, Anthrax LF inh2 inactive, BoNT-F LC inh inactive and BoNT A protease inactive.
For Cc1cc(NCCCN2CCOCC2)n2ncc(-c3ccc(Cl)cc3)c2n1 the results were Autofluor counter 23672, Anthrax LF inh2 inactive, BoNT-F LC inh inactive, MazF activator inactive and BoNT A protease inconclusive.
For Cc1cc(Nc2ccc(C(=O)O)cc2)nc(N)n1 the results were MazF activator inactive.
`CCOc1ccc2oc(-c3ccccc3)c(C(=O)O)c2c1` gave Autofluor counter inactive, Anthrax LF inh2 inactive, BoNT-F LC inh inactive, MazF activator inactive and BoNT A protease inactive.
For CN(Cc1cccnc1)C(=O)c1cc(S(=O)(=O)Nc2ccccc2F)ccc1Cl the results were Autofluor counter inactive, Anthrax LF inh2 inactive, BoNT-F LC inh inconclusive, MazF activator inactive and BoNT A protease inactive.
Screening O=C(c1[nH]c(C(F)(F)F)nc1-c1ccccc1)N1CCc2c([nH]c3ccccc23)C1 returned Autofluor counter inactive, Anthrax LF inh2 inactive, BoNT-F LC inh inactive and BoNT A protease inactive.
COC(=O)Cc1ccc(NC(=S)NCCSc2ccc(Cl)cc2)cc1 was read as Autofluor counter inactive, Anthrax LF inh2 inactive, BoNT-F LC inh inactive, MazF activator inactive and BoNT A protease inactive.
`CCOC(=O)C1=CCC(c2ccccc2C)N(S(=O)(=O)c2ccc(C)cc2)C1` (stereo not given) gave Autofluor counter inactive, Anthrax LF inh2 inactive, BoNT-F LC inh inactive and BoNT A protease inactive.
Screening CC(=O)Nc1cccc(-c2ccnc3c2CC(C)(C(=O)Nc2ccc(Cl)cc2)O3)c1 (stereo not given) returned Autofluor counter inactive, Anthrax LF inh2 inactive, BoNT-F LC inh inactive and BoNT A protease inactive.
For C=CCOc1ccccc1/C=c1\sc2nc(=O)c(C)nn2c1=O the results were Autofluor counter 23330, Anthrax LF inh2 inactive, BoNT-F LC inh inactive, MazF activator inactive and BoNT A protease inactive.
CC(C)(C)C1CCc2onc(C(=O)NC3CCCC3)c2C1 (stereo not given) was read as Autofluor counter 21049, Anthrax LF inh2 inactive, BoNT-F LC inh inactive, MazF activator inactive and BoNT A protease inactive.

Screens from PubChem.
